Assay outcomes from PubChem BioAssay.
DT40 TDP1 CPT: DT40-hTDP1 cell growth loss with CPT; actives 12% (n = 420,000); chicken DT40 Tdp1-/-;hTDP1 cells + 20 nM CPT, ATP luminescence, 48 h; Potency, µM (highest dose often 46.2 µM), usual class: inhibitors; also: nearly all actives have a fitted effect of over 55% in size
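Chicken DT40 Tdp1-/- cells complemented with human TDP1, 400 cells/well, exposed to compounds plus 20 nM camptothecin for at least 48 h at 37 C; viability read as ATP content by CellTiter-Glo luminescence.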
DT40 TDP1 no CPT: qHTS for Inhibitors of human tyrosyl-DNA phosphodiesterase 1 (TDP1): qHTS in cells in absence of CPT | Potency, µM (top dose mostly 46.2 µM), actives largely listed as inhibitors | DT40 Tdp1-/- hTDP1 cells, no CPT, ATP luminescence, 48 h | actives 15% (n = 420,000); also: nearly all actives have a fitted effect of over 55% in size
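Compound effects on proliferation are scored in DT40 Tdp1-/-;hTDP1 cells in the absence of CPT. ATP levels (CellTiter-Glo luminescence) are recorded after a ≥48 hr, 37 °C incubation.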
IL1B secr inh: blocks inflammasome-driven IL-1 beta release | actives 4.7% (n = 360,000) | AID 743279 | THP-1 LPS/ATP IL-1B secretion, AlphaLISA, 16 h; hits give low values | activity change, % at 57.5 µM; in the data active = activity change below about -50%; inconclusive = mostly about -30% to -49%
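THP-1 cells pretreated 1 hr with compounds (up to 57.5 uM final), then stimulated with LPS (250 ng/mL final) plus ATP (1.25 mM final); secreted IL-1B measured by AlphaLISA after 16 hr, decreased signal indicating inhibition.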
HT1080 IDH1KD tx: HT-1080 IDH1 knockdown cell toxicity (counter line); HT-1080 IDH1 knockdown viability, ATP luminescence, 48 h; Potency, µM (series often up to 46.1 µM), most hits filed as cytotoxic; actives 2% (n = 360,000)
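In this qHTS, HT-1080 cells depleted of IDH1 are exposed for 48 h at 37 °C to compound titrations. Toxicity is scored from CellTiter-Glo luminescence, with DMSO as full viability and medium alone as none.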
HT1080NT lethal: kills 2HG-producing HT-1080-NT fibrosarcoma cells; HT-1080-NT fibrosarcoma viability, CellTiter-Glo ATP luminescence, 48 h; actives 1.6% (n = 360,000); AID 686970; Potency, µM (titrated, usually from 46.1 µM), most hits filed as cytotoxic;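 also: NT is the 2HG producing partner of a matched IDH1 knockdown line; nearly all actives have a fitted effect of over 55% in size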
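Viability of the 2HG-overproducing fibrosarcoma line after 48 hours of compound exposure at 37 degrees C was determined by luminescence with CellTiter-Glo, and concentration-effect curves were then fitted and categorized.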
ELG1 repair inh: inhibitors of ELG1-dependent DNA repair in HEK293T cells. Potency, µM (top dose mostly 46.1 µM), hits mostly inhibitors. HEK293T ELG1-luciferase reporter, luminescence, 16 h; DNA damage induced by 5-fluorouridine. actives 2.3% (n = 330,000); also: nearly all actives have a fitted effect of over 55% in size
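Reporter activity after DNA damage by 5-fluorouridine is monitored. Compound-treated cells incubate 16 hr at 37 °C, then ONE-Glo is added for 30 min before luminescence reading.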
A number is an active result; . = inactive; ? = inconclusive; / = not tested or not shown. Shown are actives, neighbours in structure and some others; about 19% of the full set was active somewhere. Unless noted, calls follow the shape of the dose curve; as a rule, active = well fitted curve in the direction sought with a large enough effect; inconclusive = small, poorly fitted or top-dose-only effect, or another doubt; inactive = no such curve, though single readings can be large; an effect the other way counts as inactive or inconclusive.

SMILES	DT40 TDP1 CPT	DT40 TDP1 no CPT	IL1B secr inh	HT1080 IDH1KD tx	HT1080NT lethal	ELG1 repair inh
CCOc1cc(/C=C/c2nc3ccccc3c(=O)[nH]2)ccc1O	?	?	.	.	.	.
Cn1c(SCC(=O)Nc2ccccc2-c2ccccc2)nnc1-c1ccco1	?	.	.	.	.	.
Cc1ccc(CNC(=O)CCSCc2cnn(-c3ccccc3)c2-n2cccc2)cc1	18µM	15µM	/	/	/	/
CCC(Sc1nc2ncccc2o1)C(=O)Nc1cccc(C)c1 (stereo unspecified)	.	.	/	/	/	/
COc1ccc(C(=O)/C=C/c2ccccc2C(F)(F)F)cc1	29µM	23µM	-73	?	?	?
Cc1ccc(NC(=O)COC(=O)C2CC3CCCC(C2)C3=O)c([N+](=O)[O-])c1 (stereo unspecified)	.	.	.	.	.	.
Cc1cc2cc(CNC(=O)c3ccc(Br)o3)ccc2n1C	25.9µM	.	.	.	.	.
CCCn1c(CN(Cc2ccccc2)Cc2ccccc2)nc2c1c(=O)n(C)c(=O)n2C	23.1µM	14.6µM	.	.	.	?
COc1ccc(-c2nnc3ccc(SCC(=O)N4CCCCCC4)nn23)cc1OC	.	?	-65	.	.	?
CC(=O)Nc1ccc(SC[C@H](c2ccccc2)N2CCN(CCc3ccccc3)CCC2=O)cc1	/	/	/	/	/	.
COC(=O)c1ccc(Cn2nnc3ccccc32)cc1	.	?	.	.	.	.
CCc1ccccc1NC(=O)N1CCN(c2nnc(C)c3c(C)n(-c4ccccc4)nc23)CC1	?	20.6µM	/	/	/	/
COc1cccc(CNc2cccc3cccnc23)c1O	?	?	.	?	.	?
O=C(Cn1cnc2c(OCc3ccccc3)ncnc21)NCCc1c[nH]c2ccccc12	.	.	.	.	.	.
O=C(NCCNC(=O)c1ccc(Br)o1)c1cccnc1	.	.	.	.	.	.
COc1cc(OC)c(NC(=O)CCn2cnc3onc(-c4ccc(F)cc4)c3c2=O)cc1Cl	12µM	2.1µM	/	/	/	/
CCc1nc2ccc(C(=O)N3CCN(c4ccc([N+](=O)[O-])cc4)CC3)cc2nc1CC	16.4µM	?	?	.	?	?
COc1cc(/C=C2\SC(=O)NC2=O)ccc1Oc1ccc([N+](=O)[O-])cc1[N+](=O)[O-]	18µM	16µM	.	?	.	?
CCOC(=O)c1ccc(NC(=O)CC2C(=O)OCCN2CC)cc1 (stereo unspecified)	21µM	21µM	.	.	.	.
Cc1cc(C)n(-c2nc3ccccc3c(=O)n2OCCOc2ccccc2)n1	12µM	18µM	.	.	?	.
CNC(=O)C1CCC(Cn2c(=O)c3sccc3n(CC(=O)Nc3ccc(C)cc3C)c2=O)CC1 (stereo unspecified)	.	.	/	/	/	/
CC(C(=O)NCc1ccccc1)n1ccc2cc(S(=O)(=O)N3CCCC3)ccc21 (stereo unspecified)	?	18µM	/	/	/	/
CCOc1ccc(/C=C2\C(=O)c3ccccc3OC2c2ccccc2)cc1 (stereo unspecified)	?	18µM	.	.	.	.
COc1ccccc1NC(=O)c1nnn(Cc2ccccc2)c1NC(C)=O	.	.	.	.	.	.
O=C(NCCCN1CCN(c2cccc(Cl)c2)CC1)c1cccc(N2CCCC2=O)c1	?	?	.	.	.	.
Cc1cc(C)cc(S(=O)(=O)N2CCN(c3nc(-c4cccs4)nc4ccccc34)CC2)c1	?	?	/	.	.	/
Cc1cc(Br)cc(C)c1NC(=O)c1ccccc1[N+](=O)[O-]	.	.	.	.	.	.
CC(C)(O)CCc1c(-c2ccc(O)cc2O)oc2c3c(cc(O)c2c1=O)OC(C)(C)C=C3	11.6µM	16.4µM	.	.	.	/
CS(=O)(=O)c1ccc2nc(NC(=O)c3cccc([N+](=O)[O-])c3)sc2c1	.	18µM	.	.	.	?
